Laboratory results from the supplement of paper PMC3334620.
Whole data set: some 33,000 sequences, median “E-score (-0.5 to 0.5)” near -0.015, cut for the highest 2% near 0.3. This is one part of a sample in which the highest values are shown more often than they occur.

Target: T1, Abf1 (UniProt P14164)
T1 sequence: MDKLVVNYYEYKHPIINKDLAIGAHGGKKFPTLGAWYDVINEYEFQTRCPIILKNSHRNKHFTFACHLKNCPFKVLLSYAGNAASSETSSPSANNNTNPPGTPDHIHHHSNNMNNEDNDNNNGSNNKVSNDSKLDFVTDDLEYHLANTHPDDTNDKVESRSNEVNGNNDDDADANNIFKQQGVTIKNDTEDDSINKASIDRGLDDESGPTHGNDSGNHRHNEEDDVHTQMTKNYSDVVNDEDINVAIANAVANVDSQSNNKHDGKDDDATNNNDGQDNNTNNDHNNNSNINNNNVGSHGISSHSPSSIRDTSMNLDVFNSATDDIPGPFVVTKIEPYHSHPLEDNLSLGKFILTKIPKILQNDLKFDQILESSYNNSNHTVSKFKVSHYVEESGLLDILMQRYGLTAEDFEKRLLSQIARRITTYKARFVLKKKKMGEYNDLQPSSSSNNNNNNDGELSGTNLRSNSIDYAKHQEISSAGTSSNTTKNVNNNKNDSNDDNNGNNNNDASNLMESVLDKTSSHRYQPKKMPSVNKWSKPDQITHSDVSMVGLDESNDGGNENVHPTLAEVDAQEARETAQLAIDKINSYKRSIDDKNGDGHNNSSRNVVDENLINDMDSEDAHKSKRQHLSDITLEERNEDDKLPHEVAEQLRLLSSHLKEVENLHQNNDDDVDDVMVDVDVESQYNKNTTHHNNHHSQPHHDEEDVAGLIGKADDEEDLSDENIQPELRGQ
Experiment: PBM E-score (8-mer binding enrichment) (E-score (-0.5 to 0.5)); higher = stronger / more preferred TF binding
Settings: protein concentration: 200 nM; construct: GST-full length
Procedure, shortened: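 Yeast transcription factors, full-length or as DNA-binding domains, were expressed with a GST tag using PURExpress in vitro transcription/translation. At about 100-200 nM they were applied to universal all-10-mer Agilent arrays, double-stranded by primer extension on fresh or once-stripped slides. Fluorescent anti-GST detected bound protein, and masliner normalised the scans. E-scores for ungapped eight-base words, pooled with reverse complements, came from the Universal PBM Analysis Suite.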

Going from AGTAAATA to GATAAATA, the “PBM E-score” value rises from 0.103 to 0.257.

Going from AATAAAAT to CGTAAATC, the “PBM E-score” value falls from 0.2 to 0.131.

Compared with CGTAAATA, AATAAATA is higher in “PBM E-score” value: 0.299 for the first, 0.32 for the second.

Going from TATAAATA to AATAAATT, the “PBM E-score” value rises from 0.257 to 0.313.

First: AATAAATG
Second: AAAAGATA
The “PBM E-score” value of the first is lower: 0.149 for the first, 0.182 for the second.

First: CCTATGCA
Second: CGAAGCCG
The “PBM E-score” value of the first is higher: 0.018 for the first, -0.0718 for the second.

First: GCACCCTA
Second: GAGGTCGC
The “PBM E-score” value of the first is lower: -0.149 for the first, 0.0116 for the second.

First: CCGTGCAA
Second: CCGTGCGC
The “PBM E-score” value of the first is higher: 0.334 for the first, 0.218 for the second.

Compared with ACGTGCAA, CTGTGCAA is lower in “PBM E-score” value: 0.21 for the first, 0.0274 for the second.

First: ACGTGCAC
Second: GCGTGCGA
The “PBM E-score” value of the first is higher: 0.112 for the first, -0.0331 for the second.

Going from GCGTGCAA to GCGTGCAC, the “PBM E-score” value falls from 0.0992 to -0.0221.

First: CCGTGCAC
Second: CCGTGCGA
The “PBM E-score” value of the first is lower: 0.31 for the first, 0.354 for the second.

First: CCGTGCAG
Second: TCGTGCAA
The “PBM E-score” value of the first is lower: 0.192 for the first, 0.361 for the second.

Going from TCTCCAAA to CCCGGCCA, the “PBM E-score” value falls from -0.0776 to -0.267.

Going from AACAGCTG to ACACTGGG, the “PBM E-score” value falls from -0.0093 to -0.134.

First: GCAACTCC
Second: ACACGTGA
The “PBM E-score” value of the first is lower: -0.257 for the first, 0.237 for the second.

Going from CCGAACCG to AATGATGG, the “PBM E-score” value rises from -0.0651 to 0.0838.

Going from GATAATAA to AATGATAG, the “PBM E-score” value falls from 0.24 to 0.229.

Compared with CATGATAC, GATGATAC is higher in “PBM E-score” value: 0.236 for the first, 0.297 for the second.

Compared with AATGATAA, AATGATTA is lower in “PBM E-score” value: 0.408 for the first, 0.273 for the second.

Compared with AATGATGT, AATGATAC is lower in “PBM E-score” value: 0.325 for the first, 0.288 for the second.

First: AATGATGA
Second: GATGATAA
The “PBM E-score” value of the first is lower: 0.282 for the first, 0.36 for the second.

First: AGCTAGGG
Second: CCTGCGTC
The “PBM E-score” value of the first is lower: -0.309 for the first, -0.22 for the second.

First: ATACTTTA
Second: ACAACCGG
The “PBM E-score” value of the first is higher: 0.094 for the first, 0.0327 for the second.

First: GGGGCATA
Second: CAGCTTAA
The “PBM E-score” value of the first is lower: -0.184 for the first, -0.00327 for the second.

Going from CATGATAA to AATGATAT, the “PBM E-score” value rises from 0.356 to 0.436.

Compared with CATGATAG, AATGAGAT is higher in “PBM E-score” value: 0.0986 for the first, 0.148 for the second.

Going from AATGAAAT to TATGATAA, the “PBM E-score” value rises from 0.166 to 0.258.

First: CTGGATGA
Second: CCTTGAAG
The “PBM E-score” value of the first is higher: 0.0651 for the first, -0.111 for the second.

First: GCGTGGCA
Second: CAACGAAA
The “PBM E-score” value of the first is lower: -0.0717 for the first, 0.23 for the second.

First: CGACGAAG
Second: CGACGAAA
The “PBM E-score” value of the first is lower: 0.357 for the first, 0.363 for the second.

Compared with GGACGAAA, AGACGAAG is higher in “PBM E-score” value: 0.0999 for the first, 0.135 for the second.

Going from CGACGAGA to CGACGAAC, the “PBM E-score” value rises from 0.13 to 0.168.

First: TGACGAAA
Second: AGACGAAA
The “PBM E-score” value of the first is higher: 0.349 for the first, 0.296 for the second.

Compared with TCAACGCA, CCCAGAAC is lower in “PBM E-score” value: -0.00848 for the first, -0.144 for the second.

Going from GTGCCTTA to AGCCTGAG, the “PBM E-score” value falls from 0.0147 to -0.27.

First: ATATACCG
Second: ATATACCA
The “PBM E-score” value of the first is higher: 0.268 for the first, 0.173 for the second.

Going from CTATACGA to GTATACGA, the “PBM E-score” value falls from 0.327 to 0.242.

First: ATATACGG
Second: CTATACGC
The “PBM E-score” value of the first is higher: 0.339 for the first, -0.0573 for the second.

First: ATCTACGC
Second: AGATACGA
The “PBM E-score” value of the first is lower: 0.0634 for the first, 0.223 for the second.

Going from ATATACGC to ATCTACGA, the “PBM E-score” value rises from 0.146 to 0.233.

First: ATATACGA
Second: ATCTACGG
The “PBM E-score” value of the first is lower: 0.324 for the first, 0.344 for the second.

First: CTGGCGGA
Second: AGTCGCTC
The “PBM E-score” value of the first is lower: -0.122 for the first, -0.106 for the second.

Compared with CGACCCTC, GTCGACGA is higher in “PBM E-score” value: -0.152 for the first, 0.26 for the second.

First: TAAGATGA
Second: AGACGGCT
The “PBM E-score” value of the first is higher: 0.182 for the first, -0.0258 for the second.

First: CGTATACG
Second: ATCGCCCC
The “PBM E-score” value of the first is higher: 0.195 for the first, -0.113 for the second.

First: ACAACTTA
Second: GTAAAGAA
The “PBM E-score” value of the first is lower: 0.0805 for the first, 0.113 for the second.

Going from ACCACACA to CTGCCGTA, the “PBM E-score” value rises from -0.0452 to 0.122.

Compared with GTAAGCAA, ATTGTCAA is lower in “PBM E-score” value: 0.0905 for the first, -0.0577 for the second.

Compared with CTTGTCAA, CCTGTCAC is higher in “PBM E-score” value: 0.0838 for the first, 0.149 for the second.

Going from CTTGTCAC to ATTGTCAC, the “PBM E-score” value rises from 0.357 to 0.398.

First: ATTGTCAG
Second: TAGCCGGA
The “PBM E-score” value of the first is higher: 0.141 for the first, -0.117 for the second.

First: AAGTGGCT
Second: ATGTGACA
The “PBM E-score” value of the first is lower: -0.149 for the first, 0.288 for the second.

Compared with AAGTGACC, AAGTGACA is higher in “PBM E-score” value: 0.252 for the first, 0.394 for the second.

Compared with AAGTGACT, AAGTGACG is higher in “PBM E-score” value: 0.328 for the first, 0.352 for the second.

First: AAGTGAGG
Second: AAGTGCCA
The “PBM E-score” value of the first is higher: -0.0213 for the first, -0.105 for the second.

Compared with CAGTGACG, GGGCTATA is lower in “PBM E-score” value: 0.239 for the first, -0.0762 for the second.

Going from AATCACCC to AACGCAAC, the “PBM E-score” value falls from 0.195 to 0.0366.

Going from CATTTTGG to AGAGTGTG, the “PBM E-score” value falls from 0.124 to -0.158.

Compared with AGGTGAGG, TACAACCA is lower in “PBM E-score” value: 0.115 for the first, -0.0973 for the second.

First: CCGAAGGA
Second: ACCTCATA
The “PBM E-score” value of the first is lower: -0.29 for the first, 0.195 for the second.

First: CGGAAGAG
Second: AGTCCCCG
The “PBM E-score” value of the first is higher: -0.212 for the first, -0.265 for the second.

First: AGTTTATA
Second: AACTTAGC
The “PBM E-score” value of the first is higher: 0.0788 for the first, 0.0723 for the second.

Compared with CTGCACGC, CTGCACGA is higher in “PBM E-score” value: -0.24 for the first, 0.303 for the second.

Compared with ATGCACGC, GTGCACGA is higher in “PBM E-score” value: -0.131 for the first, 0.187 for the second.

Compared with ATGCACGG, ATGCACGA is higher in “PBM E-score” value: 0.258 for the first, 0.362 for the second.

First: CCAGAGGG
Second: AGAATTTG
The “PBM E-score” value of the first is lower: -0.267 for the first, -0.0116 for the second.

Compared with AAACGAAG, GTAATGCA is lower in “PBM E-score” value: 0.108 for the first, -0.123 for the second.

Going from CATGCTAA to AAATACGA, the “PBM E-score” value rises from 0.0181 to 0.333.

First: AAATACGG
Second: CAATACGA
The “PBM E-score” value of the first is higher: 0.314 for the first, 0.281 for the second.

Compared with AAATACGT, CAATACGG is higher in “PBM E-score” value: 0.039 for the first, 0.228 for the second.

Going from TAATACGA to AAATACGC, the “PBM E-score” value falls from 0.337 to 0.0308.

Compared with GAATACGA, AGATACGG is lower in “PBM E-score” value: 0.253 for the first, 0.129 for the second.

Compared with CCACGCGG, ATACTTAG is higher in “PBM E-score” value: -0.0923 for the first, -0.0263 for the second.

Going from GAAGCTGA to GCAGACCC, the “PBM E-score” value falls from -0.0959 to -0.286.

Compared with CACTGTCA, GTTCGAAC is lower in “PBM E-score” value: 0.234 for the first, 0.21 for the second.

Going from AGGACAAT to CTGACAAA, the “PBM E-score” value falls from 0.125 to 0.0266.

Going from ATGACAAA to AAGACAAT, the “PBM E-score” value falls from 0.338 to 0.138.

First: ATGACAAT
Second: GGGACAAC
The “PBM E-score” value of the first is higher: 0.344 for the first, -0.0272 for the second.

First: AGGACAAA
Second: GTGACAAA
The “PBM E-score” value of the first is lower: 0.121 for the first, 0.412 for the second.

Compared with CTGACAAC, AAGACAAA is higher in “PBM E-score” value: -0.0598 for the first, 0.127 for the second.

Going from TTGACAAA to GTGACAAC, the “PBM E-score” value rises from 0.182 to 0.375.

Compared with TACGCGCA, TCCCGAAA is higher in “PBM E-score” value: 0.0188 for the first, 0.0516 for the second.

Compared with AATGAAGT, ATAAACCA is higher in “PBM E-score” value: -0.0259 for the first, 0.0453 for the second.

Going from GCAATGAC to GCACGCAC, the “PBM E-score” value falls from 0.245 to 0.0219.

Going from ACCTGCGT to ATCCACAC, the “PBM E-score” value falls from -0.045 to -0.103.
